Shown are actives, neighbours in structure and some others; about 2.9% of the full set was active somewhere.
pPAFAH inh: pPAFAH (human) enzyme inhibition; recombinant pPAFAH, FP-rhodamine probe fluorescence polarization; inhibition, % at 3.39 µM; 1.5% of 330,000 active; AID 463082;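 active = inhibition above the mean inhibition across the screen plus 3 SD, cut at about 25% in these data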;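 also: inhibitors block binding of the rhodamine activity-based probe so polarization drops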
Fam108B inh: counter-screen for RBBP9 inhibitors: inhibitors of mouse Fam108B | 0.33% of 300,000 active | recombinant Fam108B, FP-Rh probe fluorescence polarization | inhibition, % at 9.51 µM;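 active = inhibition above the screen mean inhibition plus 3 SD, computed separately per campaign, cut at about 18% in these data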;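 also: inhibitors lower polarization as less probe binds the enzyme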
PME-1 primary: blocks human protein phosphatase methylesterase 1 | Q9Y570 | recombinant PME-1, FP-Rh probe fluorescence polarization | inhibition, % at 5.9 µM | 0.53% of 320,000 active | AID 2130;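 active = inhibition above the campaign mean of all compounds plus 3 SD, cut at about 26% in these data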;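 also: competitive labeling of PME-1 active site by serine hydrolase directed probe; inhibitors block probe labeling so polarization falls and inhibition rises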
Target sequence (Q9Y570 whole entry, looked up): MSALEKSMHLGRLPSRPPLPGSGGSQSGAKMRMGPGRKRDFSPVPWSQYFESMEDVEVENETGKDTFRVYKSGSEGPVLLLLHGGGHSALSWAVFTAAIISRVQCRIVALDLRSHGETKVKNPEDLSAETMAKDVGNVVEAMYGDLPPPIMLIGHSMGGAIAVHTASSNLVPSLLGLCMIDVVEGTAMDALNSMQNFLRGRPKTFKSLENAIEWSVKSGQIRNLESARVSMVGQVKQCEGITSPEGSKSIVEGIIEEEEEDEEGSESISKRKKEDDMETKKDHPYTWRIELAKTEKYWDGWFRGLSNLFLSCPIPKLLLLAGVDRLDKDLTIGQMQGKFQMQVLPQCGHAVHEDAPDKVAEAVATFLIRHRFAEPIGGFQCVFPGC
PAFAH2 FP inh: PAFAH2 (human) inhibition. recombinant PAFAH2, FP-rhodamine activity probe, fluorescence polarization. AID 492956. inhibition, % at 3.39 µM. Q99487. 0.99% of 340,000 active;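 active = inhibition above the mean over all tested compounds plus 3 SD, cut at about 30% in these data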;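 also: inhibitors block probe labeling of enzyme so polarization drops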
PAFAH1B3 inh: blocks human PAF acetylhydrolase 1B catalytic subunit 3 | recombinant PAFAH1B3, FP-rhodamine probe, fluorescence polarization | inhibition, % at 3.39 µM | 0.28% of 340,000 active | AID 492972;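 active = inhibition above the screen-wide average of all tested compounds plus 3 SD, cut at about 25% in these data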
PAFAH1B2 inh: PAFAH1B2 (human) inhibition | P68402 | recombinant PAFAH1B2, FP-rhodamine activity probe, fluorescence polarization | inhibition, % at 3.39 µM | 1.2% of 340,000 active;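 active = inhibition above the mean of all tested compounds plus 3 SD, cut at about 24% in these data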
Target sequence (P68402 whole entry, looked up): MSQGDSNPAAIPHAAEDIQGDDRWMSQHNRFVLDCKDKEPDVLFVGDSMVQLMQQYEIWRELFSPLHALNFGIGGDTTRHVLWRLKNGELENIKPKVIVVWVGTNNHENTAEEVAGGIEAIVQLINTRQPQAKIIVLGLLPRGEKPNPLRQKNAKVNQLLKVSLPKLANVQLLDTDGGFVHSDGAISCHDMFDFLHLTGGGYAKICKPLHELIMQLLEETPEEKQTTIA
Numbers stand for hits; 0 = inactive; - = no result shown.

SMILES	pPAFAH inh	Fam108B inh	PME-1 primary	PAFAH2 FP inh	PAFAH1B3 inh	PAFAH1B2 inh
Cc1ccccc1NS(=O)(=O)c1ccc(C(=O)N2CCN(c3ccccn3)CC2)cc1	26	0	0	0	0	0
COc1ccc(NC(=O)CC2Nc3ccccc3NC2=O)c([N+](=O)[O-])c1 (stereo not given)	0	0	0	0	0	0
C=CCN(c1ccccc1)S(=O)(=O)c1cccc(C(=O)Nc2nnc(SCC)s2)c1	34	0	0	0	0	0
O=C(/C=C/c1ccc(F)cc1)NC(=S)NNC(=O)[C@H]1C[C@@H]1c1ccccc1	0	0	0	0	0	59
C/C(=N\NS(=O)(=O)c1ccccc1)c1cccc(NC(=O)c2cccc(Cl)c2)c1	25	0	0	0	0	0
S=c1[nH]nc(-c2ccco2)n1C1CCCCC1	0	0	0	0	0	26
Cc1cc2c(cc1S(=O)(=O)NCCc1ccccc1)NC(=O)CO2	0	0	0	0	0	29
O=C(Nc1cc(S(=O)(=O)N2CCCCC2)ccc1O)c1ccccc1NS(=O)(=O)c1ccc(F)c(F)c1	34	0	0	48	0	43
COc1cc(/C=C/C(=O)c2ccc3c(c2)OCO3)cc(Cl)c1O	0	0	0	0	0	0
Cc1cccc(C)c1NC(=O)COC(=O)c1cccc2c1C(=O)c1ccccc1C2=O	0	0	71	0	0	0
CC1(C(=O)OCC(=O)Nc2ccccc2Cl)CC1(Cl)Cl (stereo not given)	0	0	0	0	0	0
O=C(NNC(=S)Nc1ccc(Cl)c(Cl)c1)c1cccc([N+](=O)[O-])c1	32	0	0	-	-	-
O=C(NCCC1CCCCN1S(=O)(=O)c1ccc(Cl)cc1)C(=O)NCc1cccnc1 (stereo not given)	0	0	0	0	0	0
COc1cccc(C(=O)NCCN2CCN(c3ccccc3)CC2)c1	0	0	0	0	0	0
CCCCCCSC1=C(C#N)C(c2ccc(C)o2)CC(=O)N1 (stereo not given)	25	0	0	0	0	0
COc1cccc(N2CCN(C(=O)CCNS(=O)(=O)c3ccc(F)c(F)c3)CC2)c1	29	-	-	0	0	0
O=C(NCCS(=O)(=O)NCCCc1ccccc1)c1ccccc1	0	0	0	0	0	0
CN(C(=S)Nc1cccnc1)c1ccc(O)cc1	29	0	0	0	0	0
O=C(O/N=C(\c1ccccc1)c1ccncc1)c1ccccc1F	0	0	0	53	0	33
O=C(Nc1ccc(S(=O)(=O)N2CCOCC2)cc1)c1ccc(=O)[nH]c1	0	0	0	-	-	-
O=C(CCN1CCN(S(=O)(=O)c2ccc(Cl)cc2)CC1)Nc1ccccc1F	0	0	0	0	0	0
O=C(CSc1nnc(CNc2ccc(Cl)cc2)o1)Nc1nc2c(s1)CCCC2	0	0	0	0	0	24
CCOC(=O)N1CCC(=NNC(=O)c2cc3ccccc3cc2O)CC1	27.0	0	0	0	0	0
CC1(OC(=O)c2cnc3ccccc3n2)C(=O)C=C2C=C(C3CC3)OC=C2C1=O (stereo not given)	50	48	66	-	-	-
OC(c1ccccc1)(c1ccc(F)cc1)C(c1ccccc1)N1CCOCC1 (stereo not given)	0	0	0	0	0	33
SMILES	pPAFAH inh	Fam108B inh	PME-1 primary	PAFAH2 FP inh	PAFAH1B3 inh	PAFAH1B2 inh
O=S(=O)(NCCc1cccs1)c1ccc(Br)cc1	0	0	0	0	0	25
O=c1[nH]c(CSc2nc3ccccc3s2)nc2cc(Cl)ccc12	0	0	0	-	-	-
CCCCN(C)CCCNC(=O)c1cn(CC)c2ccc(S(=O)(=O)N3CCc4ccccc4C3)cc2c1=O	0	0	40	0	0	0
COC(=O)[C@@H](Cc1ccc(O)cc1)NC(=O)[C@H]1CCC(=O)N1C(=O)OCc1ccccc1	0	0	0	0	0	0
O=C1C(Cl)=C(NCCN2CCCCC2)C(=O)c2ccccc21	0	0	0	0	29	0
O=C(Cn1c(=O)n(CCC(=O)N2CCCCC2)c(=O)c2sccc21)NCc1ccccc1	0	0	0	0	0	0
CCc1c(O)nc(SCC(=O)c2ccccc2)n(-c2ccccc2)c1=O	26	0	0	0	0	0
NC(=O)C1C2CCC(C2)C1C(N)=O (stereo not given)	-	-	-	0	0	0
CCOc1ncccc1C(=O)OCC(=O)Nc1ccc(S(=O)(=O)N2CCCC2)cc1	0	-	0	0	0	0
CCc1ccc(CNC(=O)C2CCN(S(=O)(=O)N3CCCC3)CC2)cc1	0	0	0	0	0	0
Cc1cccc(C)c1NS(=O)(=O)c1ccc(NC(=O)c2ccc(Cl)c([N+](=O)[O-])c2)cc1	0	0	33.3	0	0	0
CC(CC(=O)Nc1nc2ccccc2[nH]1)n1ccnc1 (stereo not given)	0	0	0	0	0	0
COc1ccc(C)cc1NC(=O)CN1CCN(S(=O)(=O)c2ccc(Cl)cc2)CC1	0	0	0	0	0	28
O=C(CCN1C(=O)S/C(=C\c2cccs2)C1=O)NC1=NCCS1	0	0	0	0	0	0
Cc1cc(NCCc2ccc(Cl)cc2)n2ncnc2n1	0	0	0	0	0	24
Cc1cc(C)cc(NC(=O)CCn2c(=O)c3cccn3c3ccccc32)c1	0	0	0	0	0	0
COc1ccc(S(=O)(=O)Oc2cccc(/C=N/N=C3/NC(=O)C(CC(=O)O)S3)c2)cc1 (stereo not given)	0	0	0	0	0	28
O=C1N=C(N2C=CC(=C3C=CNC=C3)C=C2)/C(=C/N=NC(=O)c2ccccc2O)S1	26	0	0	0	0	0
O=C(O)c1ccccc1N/N=C/C1=C(N2CCOCC2)C(=C\c2ccccc2)/CC1	0	0	0	0	0	0
c1ccc(-c2ccc(C3CCCN3)cc2)cc1 (stereo not given)	0	0	33	0	0	0
COc1ccc(NC(=O)Nc2sc(=S)n(C)c2C)cc1	0	0	0	0	0	0
Cc1cc(C)c(OCC(=O)OCC(=O)NCCC2=CCCCC2)c(C)c1	33.3	0	0	0	0	0
Cc1ccc(C(=O)CSC2=C(C#N)C(c3ccco3)C3=C(CCCC3=O)N2)cc1 (stereo not given)	0	0	32.3	0	0	0
O=C(CCN1CCN(S(=O)(=O)c2ccc(Cl)cc2)CC1)Nc1ccc(F)cc1	0	0	0	0	0	25
O=S(=O)(c1ccc(Cl)cc1)N1CCN(Cc2ccncc2)CC1	0	0	0	0	0	24
Cc1ccccc1NS(=O)(=O)c1ccc(OCC(=O)NCc2ccccn2)cc1	29	0	0	0	0	0
CCOC(=O)c1sc2nc(C)cc(C)c2c1N	0	0	0	0	0	0
Cc1onc(-c2ccccc2)c1C(=O)OCC(=O)N(CC(C)C)c1c(N)n(Cc2ccccc2)c(=O)[nH]c1=O	0	0	0	0	0	0
Cc1cc(NCCCn2ccnc2)n2nc(-c3ccc(Cl)cc3)cc2n1	0	0	0	0	0	0
COC(=O)C(C)Sc1ncnc2c1c(-c1ccccc1)cn2-c1ccc(OC)cc1 (stereo not given)	0	0	0	0	0	0
